Assay outcomes (PubChem)
RGS4-Gao reg – modulators of RGS4 binding to Galphao, primary screen, biochemical, multiplexed bead flow cytometry; actives lie on both sides; 220,000 compounds, 0.33% hits; Guanine nucleotide-binding protein G(o) subunit alpha (Homo sapiens), P09471; binding response (% of control), % at 10 µM; in the data active = binding response below about 49% or above about 150%; inactive = in between;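 also: fluorescent Galphao activated with aluminum fluoride binding bead-coupled RGS4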
GSH bead fluor – compound fluorescence on glutathione beads, profiling panel, artefact control, biophysical, 488/530 nm, flow cytometry | GSH beads flow cytometry, compound fluorescence 488/530 nm; hits give high values | 190,000 compounds, 0.25% hits | AID 1776, 2009 | fluorescence (KMESF) at 10 µM; in the data active = fluorescence above about 89;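 also: glutathione beads carrying GST-tagged Bcl family fusion proteins plus one bare bead set; values are compound well signal with DMSO vehicle wells as background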
RGS16-Gao – modulators of RGS16 binding to Galphao, primary screen, biochemical, human proteins, multiplexed bead flow cytometry; 220,000 compounds, 0.38% hits; binding response (% of control), % at 10 µM; bead-based flow cytometry RGS16-Galphao binding, fluorescence; actives lie on both sides; call rule not given here;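 also: Galphao activated by GDP with aluminum fluoride before binding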
Target sequence (O15492 whole entry, looked up): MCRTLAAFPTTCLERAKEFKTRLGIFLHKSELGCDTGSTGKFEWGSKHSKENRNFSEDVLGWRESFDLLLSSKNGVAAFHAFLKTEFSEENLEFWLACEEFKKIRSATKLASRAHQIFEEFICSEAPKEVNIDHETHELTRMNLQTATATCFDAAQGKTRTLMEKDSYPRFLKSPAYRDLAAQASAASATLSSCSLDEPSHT
Target sequence (P09471 whole entry, looked up): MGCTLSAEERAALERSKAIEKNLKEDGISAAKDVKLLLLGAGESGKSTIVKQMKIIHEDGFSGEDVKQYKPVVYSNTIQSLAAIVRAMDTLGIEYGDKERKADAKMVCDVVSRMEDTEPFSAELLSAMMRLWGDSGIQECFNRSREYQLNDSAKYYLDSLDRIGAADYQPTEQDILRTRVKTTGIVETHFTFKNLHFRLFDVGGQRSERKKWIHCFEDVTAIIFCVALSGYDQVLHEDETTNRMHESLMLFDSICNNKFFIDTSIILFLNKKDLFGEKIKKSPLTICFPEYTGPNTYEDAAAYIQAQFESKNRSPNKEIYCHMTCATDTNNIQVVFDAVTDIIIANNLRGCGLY
RGS8-Gao – RGS8-Galphao binding modulators, primary screen, biochemical, multiplexed bead flow cytometry; Guanine nucleotide-binding protein G(o) subunit alpha (Homo sapiens), P09471; actives lie on both sides; response (percent of control binding), % at 10 µM; 220,000 compounds, 0.34% hits; AID 1423, 2008; in the data active = response below about 60% or above about 140%; inactive = in between;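 also: Galphao activated as the GDP aluminium fluoride complex binding bead-coupled RGS8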
RGS7-Gao – RGS7-Galphao binding modulators, primary screen, biochemical, multiplexed bead flow cytometry. Guanine nucleotide-binding protein G(o) subunit alpha (Homo sapiens), P09471. actives lie on both sides. binding response (% of control), % at 10 µM. 220,000 compounds, 0.35% hits. AID 1439, 2008; in the data active = binding response below about 49% or above about 150%; inconclusive = no clear call, values can overlap the other calls; inactive = in between;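 also: fluorescent Galphao held in activated GDP-AlF4 state binding bead-coupled RGS7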
Avidin fluor – green autofluorescence of compounds with avidin beads – biophysical, 488/530 nm, flow cytometry, artefact control, profiling panel. compound fluorescence 488/530 nm; hits give high values. fluorescence (KMESF) at 10 µM. 220,000 compounds, 0.38% hits. AID 1775, 2009; in the data active = fluorescence above about 47
* hit, by the source's call; ? = inconclusive; . = no result shown. Only some compounds are listed: those with a hit (about 1.2% of all), similar ones and a draw of the others.

SMILES	RGS4-Gao reg	GSH bead fluor	RGS16-Gao	RGS8-Gao	RGS7-Gao	Avidin fluor
Cc1ccc(C(C(=O)Nc2ccc3c(c2)OCO3)N(C)C(=O)Cc2c[nH]c3ccccc23)cc1 (stereo not drawn)	93	6	37	83	93	1
CCC1(CC)NC(=O)N(CC(=O)OCC(=O)Nc2sccc2C#N)C1=O	100	21	101	101	97	6
CC1CCN(S(=O)(=O)c2cccc(C(=O)NCc3ccco3)c2)CC1	96	159*	99	100	99	3
CC(C)(C)NC(=O)NC(=O)COC(=O)c1cccc(F)c1	90	24	88	94	94	4
COc1ccccc1OCC#CCNC1CCCCC1C (stereo not drawn)	98	13	102	101	?	9
CCn1c2ccccc2c2cc(NC(=O)N3CCOCC3)ccc21	105	13	114	104	104	47*
C=CCNC(=O)C(=O)NCCOc1ccccc1Cl	104	15	105	102	102	14
CC(C)(C)C1CCC(=NNC(=O)CN(c2ccccc2)S(=O)(=O)c2ccccc2[N+](=O)[O-])CC1 (stereo not drawn)	145	20	103	101	128	53*
OC(CNCc1ccco1)Cn1c2ccccc2c2ccccc21 (stereo not drawn)	96	263*	100	105	102	6
CCCN(CCC)S(=O)(=O)c1ccc(NS(=O)(=O)c2ccc(F)cc2)cc1	102	19	101	99	110	52*
Clc1ccc(/C=N/Nc2nn[nH]n2)cc1	99	144*	95	101	99	7
Cn1ncc2c(=O)n(CC(=O)NC34CC5CC(CC(C5)C3)C4)cnc21	105	26	104	102	122	84*
Cc1nc(SCC(=O)NCc2ccccc2)c2oc3ccccc3c2n1	102	24	100	102	105	50*
COc1ccccc1NC(C)=O	78	251*	-1	81	76	4
O=C(NC1CCCCCC1)c1ccc[nH]c1=S	100	15	97	101	100	13
O=C(COc1ccccc1[N+](=O)[O-])Nc1ccc(Br)cc1	133	.	126	119	?	7
Cc1ccc2nc(-c3ccc(NC(=O)CN4C(=O)c5ccccc5C4=O)cc3)sc2c1	100	19	100	99	108	11
Cc1ccc(-c2nnc(SCC(=O)N3CCCC3)o2)cc1	99	259*	99	98	106	17
O=c1cc(CN2CCN(c3ccccc3)CC2)c2c(ccc3ccccc32)o1	100	14	96	98	108	55*
Cc1ccccc1S(=O)(=O)Cc1ccc(C(=O)NCc2ccc(F)cc2)o1	99	16	96	97	98	6
CC(C)(C)Nc1cccccc1=O	105	38	103	101	122	66*
O=C(Nc1ccc(-c2nc3ccccc3[nH]2)cc1)c1ccc2c(c1)OCO2	99	15	98	101	100	10
O=C(Nc1ccc2oc(=O)ccc2c1)c1ccc(-c2cccc(Cl)c2)o1	91	.	90	99	?	13
CCc1ccc(NC(=O)CN2CCc3ccccc3C2)cc1	101	14	100	102	102	33
COc1ccc(OCCC(=O)OCC(=O)NCc2ccco2)cc1	93	259*	92	99	94	6
SMILES	RGS4-Gao reg	GSH bead fluor	RGS16-Gao	RGS8-Gao	RGS7-Gao	Avidin fluor
Cc1noc(C)c1COc1ccc(C(=O)OCC(=O)NCCN2C(=O)CSC2=O)cc1	103	10	100	100	?	9
O=C(NCC1CCCO1)c1cccnc1Nc1ccccc1F (stereo not drawn)	107	15	100	105	112	52*
CCSc1nnc(NC(=O)c2ccc(C)o2)s1	103	17	105	105	105	48*
N#Cc1ccc(NC(=O)Nc2cccc(C#N)c2)cc1	90	.	88	96	?	5
COc1cc(/C=N/NC(=O)CNc2n[nH]c(=O)[nH]c2=O)ccc1O	101	19	97	101	106	7
CCOC(=O)Cc1csc(NC(=O)c2cc3c(s2)CCCC3)n1	105	15	101	101	112	10
CC(=O)c1c(C)oc2ccc(NS(=O)(=O)c3cccs3)cc12	82	13	5	69	76	122*
CCCc1nnc(NC(=O)CCC(=O)N2CCN(S(=O)(=O)c3ccc(C)cc3)CC2)s1	106	.	107	104	?	9
O=C(COC(=O)c1ccccc1Oc1ccccc1)NCc1ccco1	91	263*	92	101	97	7
COc1ccccc1-c1nc2ccccc2c(=O)n1NC(=O)c1cccs1	103	108*	98	103	100	14
CN1CC(=O)N(CCOc2ccccc2)C1=O	102	263*	107	101	99	8
Cc1cc(Nc2ncc(Cl)cc2Cl)n(-c2ccccn2)n1	102	268*	118	107	100	7
Cc1onc(-c2ccccc2)c1CNS(=O)(=O)c1ccccc1	100	.	96	98	?	3
COCCn1c(N)c(C(=S)NC(=O)c2cccs2)c(=O)[nH]c1=O	100	.	96	95	?	10
CCCCN(Cc1cc2cc(OC)ccc2[nH]c1=O)C(=O)c1ccco1	106	11	101	103	107	5
CCOC1=NN(c2ncc(C(F)(F)F)cc2Cl)C(=O)/C1=C/N(C)C	99	12	100	98	98	8
CCc1ccc(OCc2nnc(SCCN3CCOCC3)n2C)cc1	99	260*	106	103	104	9
CCCNC(=O)Nc1nccs1	101	24	99	101	105	57*
CCOC(=O)c1ccc(NC(=O)c2ccc(CN3CCOCC3)cc2)cc1	107	10	104	104	104	23
O=C(/C=C\c1ccc(-c2cccc([N+](=O)[O-])c2)o1)N1CCOCC1	101	10	96	97	91	8
O=C(COC(=O)Cn1cnc2ccccc21)NCCC1=CCCCC1	104	257*	101	103	106	8
